Screening results as filed in PubChem BioAssay.
The full list was thinned out, with hits kept by preference.
Tg IFNy HTS: T. gondii growth inhibition under IFN-gamma. Toxoplasma gondii growth in IFN-gamma-treated host cells; hits give low values. activity change, negative = inhibition, % (no concentration beside the values). hit rate 3.8% among 69,000; in the data active means activity change below about -70%, passing the limit was not always enough;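 further: host cells are HeLa cells infected with Toxoplasma gondii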
A number is an active result; 0 = inactive; ! = repeats disagree.

SMILES	Tg IFNy HTS
CCn1c(C2CCN(Cc3ccc(N4CCCC4)cc3)CC2)nn(C)c1=O	0
COc1ccccc1C(=O)Nc1ccc2c3c(cccc13)CC2	-101.7
CCn1ncnc1CN1CCN(c2cc(C)nc3ccccc23)CC1	0
Cc1noc(-c2cc(=O)n(CC(=O)Nc3cccc(C)c3C)c3ccccc23)n1	0
O=C(c1ccsc1)N1CCC2(CC1)CC(Oc1ccccn1)CO2 (stereo unspecified)	0
FC(F)(F)c1ccc(Oc2ncnc3c(-c4ccccc4)c(C(F)(F)F)sc23)cc1	-71
Cc1cc(C2CCCN2Cc2cn(C(C)C)c3ccccc23)no1 (stereo unspecified)	0
COCC#Cc1ccc2c(c1)O[C@H](CN(C)C(=O)C1CCOCC1)[C@H](C)CN([C@H](C)CO)S2(=O)=O	0
Cc1ccccc1CCNC(=O)c1cc2cc(S(=O)(=O)N(C)C)ccc2n1Cc1ccncc1	0
Cc1oc(C2CCN(C(=O)Nc3cccc(C(F)(F)F)c3)CC2)nc1C(=O)N(C)C	0
O=C(O)CN1C[C@@H]2C[C@@H](C1)CN(C(=O)c1cccc(F)c1)C2	0
COc1ccc(C(=O)N2CCc3c([nH]c4ccccc34)C2c2ccc(SC)cc2)cc1 (stereo unspecified)	-105
O=S(=O)(CCN1CCN(CCS(=O)(=O)c2ccccc2)CC1)c1ccccc1	0
C[C@@H]1CN([C@H](C)CO)C(=O)c2ccccc2-c2ccccc2CO[C@H]1CN(C)C(=O)Nc1ccc(-c2ccccc2)cc1	-76.0
Cc1nn(CC(=O)N2CCC3(CC2)OCCO3)c(=O)c2nc(-c3ccccc3)sc12	0
CC(C)NC(=O)Nc1cccc2c1O[C@H](CN(C)C(=O)Nc1ccccc1)[C@H](C)CN([C@H](C)CO)C2=O	0
COc1ccc(-c2ccccc2[C@@H]2[C@@H](C#N)N(C(=O)NC3CCCCC3)[C@H]2CO)cc1	0
CC1(C(=O)NCc2ccc(F)cc2F)CCN(C(=O)c2ccc(C(C)(C)C)cc2)CC1	-91
CN(C(=O)c1cc(N2CC[C@@H](O)C2)ccn1)C1CCCCC1	0
Cc1cc2c(cc1-c1nccn1CCc1nc(-c3cccnc3)no1)OCO2	0
Cc1ccccc1C(=O)Nc1ccc(-c2nc(Cn3nc(C)c(C)c3C)c(C)o2)cc1	-97
COCCC1CCCCN1Cc1cccc(C(C)=O)c1 (stereo unspecified)	0
Cc1nn(-c2ccc(F)cc2)c(C)c1C(=O)N1[C@@H]2CC[C@H]1CNC(=O)C2	0
CCOC(=O)c1c(C)nc2ccc(Cl)cc2c1-c1ccccc1	0
Cc1ccc(CN2CCOCC3(CCC(Cn4cccn4)O3)C2)s1 (stereo unspecified)	0
SMILES	Tg IFNy HTS
CN(C)c1ccc(C(=C2C=CC(=[N+](C)C)C=C2)c2ccc(N(C)C)cc2)cc1	-81.3
CC(C)(C)c1ccc(OCC(=O)NCc2ccc(-n3cccc3)cc2)cc1	0
COc1ccc(C2(CNS(=O)(=O)c3ccccc3)CCCC2)cc1OC	0
CC(=O)Nc1ccccc1	0
COc1ccc2c3c(n(C)c2c1)[C@H](CO)N(C(=O)Nc1ccc(F)cc1)CC31CCN(Cc2ccccn2)CC1	0
COc1ccc(-c2nc(CCNC(=O)c3ccccc3Br)cs2)cc1	0
Cn1ncc(C(=O)Sc2ccc(Cl)cc2)c1-n1cccc1	-94
COc1ccc(-c2nc(Nc3ccc(F)cc3)c3ccccc3n2)cc1	0
CCCN1C(=O)CCc2cc(NC(=O)Cc3ccc(OC)c(Cl)c3)ccc21	0
CCCCc1n[nH]c(=O)n1Cc1cccs1	0
NC(=O)CN1CCC=C(CNC(=O)c2ccc(Cl)cc2Cl)C1	0
OC(CCCc1ccccc1)(c1ccc(Cl)cc1)c1ccc(Cl)cc1	-80
COc1ccc2c3c([nH]c2c1)[C@H](CO)N(C(=O)Nc1cccc(F)c1)CC31CCN(S(=O)(=O)c2cccc(C)c2)CC1	0
CC/C(=C(\c1ccc(O)cc1)c1ccc(OCCN(C)C)cc1)c1ccccc1	-98
C[C@H](CCC(=O)NCCS(=O)(=O)O)[C@H]1CC[C@H]2[C@@H]3[C@@H](O)C[C@@H]4C[C@H](O)CC[C@]4(C)[C@H]3CC[C@]12C	0
Nc1nc(-c2ccccc2)c(Br)c(=O)[nH]1	0
CC1(C)CC(N(Cc2ccccc2)Cc2ccccn2)CC(C)(C)N1	0
O=C(Nc1ccc2c(c1)OCCO2)c1c(O)c2cccnc2n(-c2ccccc2)c1=O	0
COCC1CC2(CCN(C(=O)Cc3ccc(C)cc3)CC2)CO1 (stereo unspecified)	0
COc1ccccc1N1CCN(C(=O)c2cc(C(C)(C)C)oc2C)CC1	-108
NC1=NN=C(c2ccc3c(c2)OCCO3)CS1	-81
Cc1ccccc1-n1cc(CN(C)C(=O)c2ccc(=O)[nH]n2)cn1	0
CS(=O)(=O)N1CCc2sc(C(=O)Nc3ccccc3F)cc21	0
Cc1ccc(NC(=O)CN2C(=O)CCc3cc(Br)ccc32)cc1F	0
COc1ccc(-c2cc3c(=O)n(Cc4nc(-c5ccc(OC(C)C)cc5)oc4C)ccn3n2)cc1OC	-92
SMILES	Tg IFNy HTS
CC[C@H](CO)Nc1nc(NCc2ccc(-c3ccccn3)cc2)c2ncn(C(C)C)c2n1	-79.3
Cc1cccc(Nc2nc(C(=O)Nc3ccc(C)c(Cl)c3)nc3ccccc23)c1	0
Cc1ccc(C)c(OCC(=O)N(C)Cc2cc(C(C)C)on2)c1C	0
Cc1ccc(-c2coc(-c3ccc(NC(=O)Nc4ccc(F)cc4F)cc3)n2)cc1	0
O=C(Cc1ccccc1Cl)Nc1ccc(-c2nc(-c3ccccc3)co2)cc1	0
Cn1cnc2c(N3CCOCC3)nc(C3CCN(C(=O)C4(C)CC4)CC3)cc21	0
COCCN1C(=O)CC2C1CCN2C(=O)c1csnn1 (stereo unspecified)	0
CN1C(=O)CCc2cc(NC(=O)c3n[nH]c4ccccc34)ccc21	0
CN(Cc1ncc[nH]1)c1nc(-c2cccnc2)nc2c1cnn2C	0
O=C(Nc1ccc2c(c1)CCC2)C1CC(=O)N(CCc2c[nH]c3ccc(Cl)cc23)C1 (stereo unspecified)	-111.3
c1coc(CN2CCCC3(CC(n4ccnc4)CO3)C2)c1 (stereo unspecified)	0
COc1cccc(CNC(=O)c2c(O)c3cccnc3n(-c3ccccc3)c2=O)c1	0
O=C(CC1CC1)N1CC[C@@H]2[C@H]1c1cc(-c3ccc(F)cc3)ccc1N[C@@H]2CO	0
COc1ccc(C(=O)NCCc2csc(-c3ccc(Cl)cc3)n2)c(OC)c1	-85
COc1ccc(-c2nc3c(s2)CN(S(=O)(=O)c2ccccc2Cl)CC3)cc1	-86
COc1ccc(OC)c(NC(=O)c2nnn(Cc3nc(-c4cccc(Cl)c4)oc3C)c2C)c1	0
CN(Cc1ccc(F)cc1)c1ccc2ccc(C(=O)N3CCC(N(C)C)C3)cn12 (stereo unspecified)	0
O=C(C1CCOCC1)N1C[C@H]2[C@@H](c3ccccc31)[C@H](CO)N2C(=O)Nc1ccccc1F	0
CCCCN(CC)C(=O)c1ccc(-c2nc(CN3CCN(c4ccccc4)CC3)c(C)o2)cc1	0
CCOc1cccc(C2c3[nH]c4ccccc4c3CCN2C(=O)Cc2cccs2)c1 (stereo unspecified)	0
Cn1c(=O)c2c(nc(SCCN3CCCCC3)n2C)n(C)c1=O	0
O=C(Cn1ncc2c(N3CCCCC3)ncnc21)NC1CCN(Cc2ccccc2)CC1	0
CCc1ccc(CNC(=O)c2c(O)c3cccnc3n(-c3cccc(OC)c3)c2=O)cc1	0
